Laboratory results: PubChem BioAssay AID1508622 (National Center for Advancing Translational Sciences (NCATS), 2021)

Experiment: Confirmatory qHTS for Identification of Small Molecule Activators of Huntingtin-Antisense Promoter Activity
Conditions: HEK293 HTT-AS promoter firefly luciferase reporter, 24 h; series mostly up to 57.5 µM; activity change, positive = activation: at the top concentration; active = well fitted activation curve with a large enough effect; inconclusive = small, poorly fitted or top-dose-only effect; inactive = no such curve, though single readings can be large or run the other way
Source text: Assay Provider: Russell L. Margolis M.D.
Department Neurology, Johns Hopkins University School of Medicine, Baltimore, MD
Huntington's Disease (HD) is a neurodegenerative disorder caused by a CAG repeat expansion in exon 1 of huntingtin (HTT). While there are currently no disease-modifying treatments for HD, recent efforts have focused on development of nucleotide-based therapeutics to lower HTT expression. As an alternative to siRNA or oligonucleotide methods, we hypothesized that suppression of HTT expression might be accomplished by small molecules that either (1) directly decrease HTT expression by suppressing HTT promoter activity or (2) indirectly decrease HTT expression by increasing the promoter activity of HTT-AS, the gene antisense to HTT that appears to inhibit expression of HTT.
We developed and employed a high throughput screen for modifiers of HTT and HTT-AS promoter activity using luminescent reporter HEK293 cells; of the 52,041 compounds tested, we identified 898 replicable hits. We used a rigorous stepwise approach to assess compound toxicity and the capacity of the compounds to specifically lower huntingtin protein in 5 different cell lines, including HEK293 cells, HD lymphoblastoid cells, mouse primary neurons, HD iPSCs differentiated into cortical-like neurons, and HD hESCs. We found no compounds which were able to lower huntingtin without lowering cell viability in all assays, though the potential efficacy of a few compounds at non-toxic doses could not be excluded.
SEQUENCE No. (1, 2, 3, etc.); […] (e.g., Cells, Incubation, Reagent, etc.); VALUE and DESCRIPTION.
1; Reagent; 4 uL; 2,500 Hek293 luciferase reporter cells per wells
3; Compound; 23 nL; Control inhibitor / compound library
5; Reagent; 2.5 uL; Firefly Luc reagent; Dual-Glo Luciferase Reporter Assay System (Promega)
6; Time; 10 min; room temperature incubation
7; Detection; Luminescence; FLuc
NOTES (numbers refer to sequence above)
1; High-throughput screening, measuring luminescence from a Hek293 luciferase reporter, was performed in 1,536 well white-walled tissue-culture treated plates. 2,500 cells were plated in 4 uL of Opti-MEM per well using a Multidrop Combi Reagent Dispenser (ThermoFisher).
2; Assay plates were cultured for 24 hours.
3; Control inhibitor (PTC124; final concentration of 50 uM) and compound library (at final concentrations of 460 nM - 57.5 uM) were added to the assay plate using the Kalypsis Pintool Robotic System equipped with 1536 pinheads.
4; Cells were then incubated for 24 hours at 37C prior to luminescence measurements.
5; In all cases, luminescence was measured using the Dual-Glo Luciferase Reporter Assay System (Promega) following the manufacturer's instructions.
6; Room temperature incubation.
7; Luminescence signal was obtained using the PerkinElmer ViewLux plate reader. Results were normalized to vehicle control (0% activity) and zero RLU (-100% activity).

Activity change, positive = activation, inactive:
CC(=O)C1=C(c2ccc(Cl)c(Cl)c2)N(C(C)=O)n2c(C)nnc2S1 -74.3%
CC(=O)Nc1cccc(NC(=O)Cc2csc(COc3cccc(C)c3)n2)c1 -50.9%
CCOc1ccc(-c2nc(CSCC(=O)NCCc3ccccc3)c(C)o2)cc1 -47.2%
COC(=O)c1c(C)oc2ccc(N(C(=O)c3ccncc3)S(=O)(=O)c3ccc(Br)cc3)cc12 -95%
COc1ccc(Cn2c(CO)cnc2SCc2ccc(F)cc2)cc1 -83.9%
CC1CCCCN1C(=O)CSc1nc2ccccc2nc1Cc1ccc(Cl)cc1 (stereo not given) -83.6%
CCOc1ccc(-c2nc(CSCC(=O)NCCc3ccc(OCC)c(OCC)c3)c(C)o2)cc1 -49.7%
CCOc1ccc(NC(=O)c2c(Nc3ccccc3C)sc(C(=O)c3ccc(Cl)cc3)c2N)cc1 -30.3%
COc1ccc(OC2CCN(S(=O)(=O)c3ccc(OC)cc3)CC2)cc1 -45.6%
CCc1ccc(NC(=O)c2ccc(F)c(S(=O)(=O)N3CCC(C)CC3)c2)cc1 -23.4%
Cc1oc(-c2ccc(C(=O)NCc3ccccc3F)cc2)nc1COc1ccccc1 -31%
COc1ccc(C(=O)Oc2c(Sc3ccccc3)c(C)nn2-c2ccccc2)c(OC)c1 -31.5%
CCSc1ncc(Cl)c(C(=O)Nc2ccc(S(=O)(=O)N3CCCCC3)cc2)n1 -39.5%
CCc1ccc(-n2c(SCC(=O)NC(C)CC)nc3n[nH]c(C)c3c2=N)cc1 (stereo not given) -9.19%
O=S(=O)(NCCc1csc2nc(-c3ccccc3)nn12)c1ccc(Oc2ccccc2)cc1 -94.1%
CCc1c(C)sc2c1CCN(Cc1ccc(F)cc1)C2c1ccccc1 (stereo not given) -9.25%
CCc1ccc(CN(Cc2ccco2)C(=O)COc2ccccc2Cl)cc1 -8.92%
COc1ccc(NC(=O)Cc2csc(COc3cccc(C)c3)n2)cc1OC -68.6%
Cc1noc(/C=C/c2ccccc2F)c1S(=O)(=O)N1CCC(C(=O)Nc2ccc(C#N)cc2)CC1 -45.9%
CCN(CC)c1ccc(NC(=O)c2sc3nc(-c4ccccc4)cn3c2C)cc1 -7.86%
CCOC(=O)c1ccc(N2C(=O)c3[nH]nc(-c4ccc(OCC)cc4)c3C2c2cccs2)cc1 (stereo not given) -25.7%
COc1ccc(-c2[nH]c3ccccc3c2SCCNC(=O)c2cc(OC)c(OC)c(OC)c2)cc1 -35%
CCOC(=O)Cc1ccc(NC(=O)N(Cc2ccc(CC)cc2)Cc2cn[nH]c2-c2ccc(OC)cc2)cc1 -29.3%
CCOc1ccc(NC(=O)CN(c2ccc(Cl)cc2C)S(=O)(=O)c2ccccc2)cc1 -35.9%
COc1ccc(-c2noc(N3CCN(c4cccc(C)c4C)CC3)n2)cc1OC -84.3%
O=C(CN(c1cccc(C(F)(F)F)c1)S(=O)(=O)c1ccccc1)Nc1cccc(Cl)c1 -90.3%
CCOC(=O)C1CCC(CN(Cc2c(Cl)cccc2Cl)S(=O)(=O)c2ccc(Cl)cc2)CC1 (stereo not given) -73.4%
COc1cc(CN2CCc3nc(N4CCN(c5ccccc5F)CC4)ncc3C2)ccc1OC(C)C -71.5%
COc1cc(Cn2c(=O)oc3ccc(C)cc32)ccc1OCCC(C)C -26.9%
CCc1cccc(C)c1NC(=O)Cn1cc2c(n1)CCCC2 -85.6%
CCS(=O)(=O)c1ncc(Cl)c(C(=O)NCc2ccc(OC)cc2)n1 -95.5%
C[n+]1cc2c3c(ccc2c2ccc4cc5c(cc4c21)OCO5)OCO3 -92.6% [at 24 µM]
CC(C)c1ccc(NC(=O)C2CCN(c3nc(-c4ccc(C(C)C)cc4)no3)CC2)cc1 -91.2%
Cc1ccc(S(=O)(=O)C(CNC(=O)C(=O)NCCc2ccc(F)cc2)c2cccs2)cc1 (stereo not given) -32.4%
COc1ccccc1N1CCN(C(=O)C2CCCN(S(=O)(=O)c3ccc4c(c3)CCCN4C(C)=O)C2)CC1 (stereo not given) -55.3%
COc1cc(OC)cc(C(=O)Nc2ccc3c(c2)CCCN3C(=O)c2cccs2)c1 -33.5%
Cc1nc(-c2ccc(Cl)cc2)sc1CCNC(=O)Cc1ccc(F)cc1 -61.8%
Cc1cccc(-c2nc3scc(CCNS(=O)(=O)c4ccc(Oc5ccccc5)cc4)n3n2)c1 -93.6%
CCOC(=O)C1CCC(CN(Cc2ccc(Cl)cc2)S(=O)(=O)c2cc(Cl)cc(Cl)c2)CC1 (stereo not given) -93.1%
CCOC(=O)c1ccc(Nc2nc3nonc3nc2Nc2cccc(C)c2C)cc1 -92.9%
